# Measurements from PubChem BioAssay (NCI).
# This is part of a sample that, as a whole, favours compounds with a hit. Of some 83,000 tested, about 20% had one in any assay.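 Results are percent growth after 48 hours of single-concentration exposure. 100 means growth as in untreated cells, lower positive values show inhibition; negative values down to -100 show cell death.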 Values without a mark were called inactive. Active and inactive are the calls of the source. The calls were made as follows: active = growth percent below 10; inactive = the rest.
# Tests used:
# Assay in all cases: NCI-60 one-dose screen, 48 h (100 = growth as untreated, 0 = no growth, -100 = all killed)
# Details in all cases: 10 µM unless noted
# NCI-H226 lung = system: NCI-H226 lung
# NCI-H322M lung = system: NCI-H322M lung
# HOP-62 NSCLC = system: HOP-62 NSCLC
# NCI-H460 lung = system: NCI-H460 lung
# HOP-92 NSCLC = system: HOP-92 NSCLC
# NCI-H522 lung = system: NCI-H522 lung
# A549/ATCC NSCLC = system: A549/ATCC NSCLC
# 786-0 renal = system: 786-0 renal
# COLO 205 colon = system: COLO 205 colon
# DU-145 prostate = system: DU-145 prostate
# K-562 leukemia = system: K-562 leukemia
# MALME-3M melanoma = system: MALME-3M melanoma
# MDA-MB-231 breast = system: MDA-MB-231 breast
# SF-268 CNS = system: SF-268 CNS
# SF-295 CNS = system: SF-295 CNS
# SF-539 CNS = system: SF-539 CNS
# UACC-257 melanoma = system: UACC-257 melanoma
# RXF 393 renal = system: RXF 393 renal
# M14 melanoma = system: M14 melanoma
Structure (SMILES),growth (NCI-H226 lung),growth (NCI-H322M lung),growth (HOP-62 NSCLC),growth (NCI-H460 lung),growth (HOP-92 NSCLC),growth (NCI-H522 lung),growth (A549/ATCC NSCLC),growth (786-0 renal),growth (COLO 205 colon),growth (DU-145 prostate),growth (K-562 leukemia),growth (MALME-3M melanoma),growth (MDA-MB-231 breast),growth (SF-268 CNS),growth (SF-295 CNS),growth (SF-539 CNS),growth (UACC-257 melanoma),growth (RXF 393 renal),growth (M14 melanoma)
COc1ccc(-c2c(N)n[nH]c2-c2ccccc2O)cc1OC,99.6%,102%,88.9%,107%,74%,85%,95.2%,97.2%,98.1%,116%,87.2%,62.8%,78.7%,100%,101%,86.5%,100%,–,–
CCCCN1CCN(c2ccc3nc(-c4ccc5nc(-c6cc(OC)c(OC)c(OC)c6)[nH]c5c4)[nH]c3c2)CC1,77.6%,86.4%,61.4%,83%,49.9%,52.8%,105%,50.6%,–,91.6%,30.8%,21.1%,78.9%,71.8%,58.6%,61.1%,87.9%,-43.4% (active),59%
N=C(N)c1ccc(-c2ccc(/C=C/c3ccccc3)s2)cc1,84.7%,1% (active),33.3%,-60.1% (active),34.7%,20%,12.7%,-38.3% (active),–,1.59% (active),-27.7% (active),61.2%,-51.5% (active),60.7%,-61.7% (active),17.2%,105%,39.2%,31.8%
N#Cc1c(N)nc2c(nnn2-c2cccc(Br)c2)c1N,95.7%,–,94.8%,97.1%,82.2%,86%,92.6%,105%,105%,109%,–,115%,89%,97.1%,107%,105%,106%,111%,–
O=C(O)CC1Sc2ccccc2NC1=O (configuration not stated),95.2%,104%,96.3%,195%,73.1%,81%,106%,108%,–,116%,70.4%,106%,108%,100%,104%,145%,98.5%,–,89.5%
CCCCNC(=O)NS(=O)(=O)c1ccc(N2N=C(c3ccc(C)cc3C)CC2c2ccc(N(C)C)cc2)cc1 (configuration not stated),82.9%,87.4%,88.6%,39.2%,71.5%,50%,40.6%,53.1%,75.6%,84.8%,44.4%,101%,80.1%,79.9%,–,62.6%,66.1%,79.5%,–
COc1ccc(Cn2cnc3cc(C(=O)Nc4cccc5ccccc45)ccc32)c(OC)c1,14.5% [30 µM],45% [30 µM],41.6% [30 µM],1.11% [30 µM] (active),21.1% [30 µM],3.89% [30 µM] (active),16% [30 µM],20.3% [30 µM],-21.6% [30 µM] (active),-7.09% [30 µM] (active),1.36% [30 µM] (active),38.2% [30 µM],4.77% [30 µM] (active),13.8% [30 µM],7.91% [30 µM] (active),-36.7% [30 µM] (active),69.4% [30 µM],–,–
COc1cc(-c2ccc(-c3ccc(C(=N)N)nc3)s2)cc(OC)c1OC,102%,70.3%,67.9%,25.7%,49%,77%,61.3%,40.3%,–,49.9%,5.58% (active),24.7%,44.2%,86.1%,40.1%,1.84% (active),92.9%,77.1%,43.1%
CC(C)OC(=O)OCOP(=O)(OCOC(=O)OC(C)C)C1CCCN(O)C1=O (configuration not stated),56.1%,–,13.3%,17%,41.7%,-6.81% (active),22.1%,17.6%,–,52.5%,30.3%,41.1%,21.8%,26.5%,62.8%,75.5%,55.2%,8.56% (active),44.4%
O=C(NCc1cccnc1)c1cc(-c2csc3c(=O)cc(N4CCOCC4)oc23)cc2c1OCCO2,49.8%,40%,30.9%,52.5%,19.3%,28.4%,40.2%,43.5%,–,70%,24.8%,47.9%,21.5%,53%,30%,10.6%,47%,40.6%,43.4%
C=C1C(=O)O[C@H]2[C@H]1CC/C(COC(=O)/C=C\C(=O)NCc1ccc(Cn3c(=O)sn(-c4ccc(Cl)cc4)c3=O)cc1)=C\CC[C@@]1(C)O[C@@H]21,-58.9% (active),-18.5% (active),-34.7% (active),-73.2% (active),-66.7% (active),-55.9% (active),-43.7% (active),-82.5% (active),-45% (active),-94.7% (active),-20.5% (active),-93.1% (active),-86.1% (active),-74.4% (active),56.2%,-100% (active),-64.8% (active),–,–
COc1ccc2c(c1)/C(=C\c1sc(=S)[nH]c1O)C(C(=O)O)=N2,99.3%,102%,116%,108%,91.6%,87.6%,99.8%,102%,–,99.2%,92.6%,94.7%,94.8%,92.3%,103%,99.4%,96.7%,95.2%,97%
Cc1cc(C(c2ccccc2)c2ccccc2)ccc1NS(=O)(=O)c1ccccc1,102%,119%,110%,93.2%,95.8%,83.7%,87.9%,102%,–,102%,65.1%,130%,88.5%,85.9%,109%,98.4%,118%,102%,108%
Cc1cc2c(F)c(Oc3ncnc(Nc4ccc(N5C[C@@H](C)N[C@@H](C)C5)cc4)c3C#N)cc(F)c2[nH]1,74.1%,47.9%,75.8%,6.38% (active),89.1%,-21.8% (active),13.7%,–,-56.5% (active),38.9%,-40.4% (active),75%,-0.722% (active),29.3%,17.4%,-78.7% (active),65.9%,-25.7% (active),–
COc1cc2c(cc1OC)-c1ccc3cc4c(cc3c1N(CCCN(C)C)C2)OCO4,57.6%,51.3%,38%,14.6%,9.04% (active),19.5%,20.2%,35%,–,38.9%,20.6%,58.2%,36.3%,34%,42.7%,40.2%,34.6%,35.1%,33.2%
N#Cc1c(NC(=O)c2cccc(C(F)(F)F)c2)sc2c1CCC(=O)C2,13.6%,–,4.66% (active),3.47% (active),-28.5% (active),-15.2% (active),14.6%,13.1%,–,24%,6.88% (active),-64.9% (active),-54.3% (active),1.68% (active),-6.4% (active),-57.8% (active),-3.73% (active),-23.5% (active),-68.2% (active)
O=C(O)C1C[C@](O)(c2ccc(F)cc2)[C@@H](c2ccc(F)cc2)O1 (some centres not stated),122%,121%,90.3%,101%,78.2%,91.5%,112%,95.6%,110%,139%,89.3%,113%,115%,117%,94.2%,125%,111%,–,–
COc1cc(C(=O)/C=C/c2c(C(F)(F)F)nc3ccccn23)cc(OC)c1OC,-25.5% (active),8.14% (active),-26.9% (active),-44.4% (active),2.54% (active),-51.4% (active),9.73% (active),-60.9% (active),–,-25.8% (active),-9.61% (active),7.53% (active),13.9%,-36.1% (active),-14.9% (active),-92.8% (active),-9.93% (active),-68.8% (active),–
